40 compounds from PubChem BioAssay (EPA / NIEHS) can be followed below.

Each structure is given as a SMILES string. Results filed as inconclusive are left out. The source made the active and inactive calls. The calls were made as follows: active = hit-call score of the fitted dose curve at least 0.9, where 1 is the maximum; inconclusive = response in the unintended direction; inactive = score below 0.9.

This assay deals with Peroxisome proliferator-activated receptor gamma (Homo sapiens) (UniProt P37231). Briefly: ATG_PPARg_TRANS: Attagene TRANS-FACTORIAL HepG2 Assay for human Peroxisome Proliferator-activated Receptor-gamma (PPARg) (AID 2283007). The procedure: ATG_TRANS is a cell-based, multiplexed-readout assay that uses HepG2, a human liver cell line, with measurements taken at 24 hours after chemical dosing in a 24-well plate.ATG_PPARg_TRANS is one of 30 assay component(s) measured or calculated from the ATG_TRANS assay. It is designed to make measurements of mRNA induction, a form of inducible reporter, as detected with fluorescence intensity signals by Reverse transcription polymerase chain reaction (RT-PCR) and Capillary electrophoresis technology.Data from the assay component ATG_PPARg_TRANS was analyzed into 1 assay endpoint. This assay endpoint, ATG_PPARg_TRANS, was analyzed in the positive analysis fitting direction relative to DMSO as the negative control and baseline of activity. Using a type of inducible reporter, measures of mRNA for gain-of-signal activity can be used to understand the reporter gene at the transcription factor-level as they relate to the gene PPARG. Furthermore, this assay endpoint can be referred to as a primary readout, because this assay has produced multiple assay endpoints where this one serves a reporter gene function. To generalize the intended target to other relatable targets, this assay endpoint is annotated to the nuclear receptor intended target family, where the subfamily is non-steroidal.
Chain of Peroxisome proliferator-activated receptor gamma (Homo sapiens) (P37231 whole entry, looked up): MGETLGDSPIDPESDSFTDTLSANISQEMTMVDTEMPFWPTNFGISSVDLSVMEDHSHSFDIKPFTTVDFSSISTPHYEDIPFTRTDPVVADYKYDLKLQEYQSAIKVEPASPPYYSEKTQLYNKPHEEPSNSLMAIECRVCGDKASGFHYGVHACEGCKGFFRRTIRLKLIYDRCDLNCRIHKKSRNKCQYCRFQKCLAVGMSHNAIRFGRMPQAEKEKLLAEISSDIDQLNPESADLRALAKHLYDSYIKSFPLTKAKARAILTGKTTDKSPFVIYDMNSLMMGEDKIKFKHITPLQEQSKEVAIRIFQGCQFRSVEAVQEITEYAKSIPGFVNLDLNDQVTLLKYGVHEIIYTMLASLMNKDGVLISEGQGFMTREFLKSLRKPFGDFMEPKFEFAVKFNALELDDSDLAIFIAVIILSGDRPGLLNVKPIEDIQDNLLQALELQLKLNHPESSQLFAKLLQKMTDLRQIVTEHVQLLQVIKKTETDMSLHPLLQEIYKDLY
Human liver HepG2 cells are transiently transfected with multiple reporter transcription units (MRTUs) in 6-well plates using FuGene 6 reagent (Roche; 3 ml FuGene/1 mg DNA). The MRTU constructs are regulated by a cis-regulating element (promoter). […] A major difference between the CIS and TRANS system is that in CIS activities of endogenous TFs are measured, whereas the TRANS assay evaluates changes in activities of exogenous, chimeric NR-Gal4 proteins. […] At the end of 24 hour incubation, total RNA was isolated using TriZol reagent (Invitrogen). The isolated RNA is then reverse-transcribed using oligo(dT) primer and Mo-MLV reverse transcriptase (Invitrogen) with DNAse I (Ambion) treatment for 30 min. The one-tenth of the produced cDNA was amplified by PCR using Taq DNA polymerase (Invitrogen) and two reporter sequence-specific primers. The PCR products were fluorescently labeled by primer extension with 6-arboxyfluorescein (6-FAM) 5'-labeled reporter sequence-specific primer (2 min at 95 C, 20 s at 68 C and 10 min at 72 C) and these products were digested with 5U of HpaI (New England Biolabs) for 2h at 37 C. The fragments were purified using Qiaquick PCR columns (Qiagen), analyzed on an ABI 3130xL genetic analyzer (Applied Biosystems) with peak positions identified by using a set of X-rhodamine (ROX)-labeled MapMarker1000 molecular weight standards (BioVentures). The raw capillary electrophoresis data was processed using Attagraph software (Attagene).
In the case of `O=C1C2CC=CCC2C(=O)N1SC(Cl)(Cl)Cl` (stereo not given), the outcome was inactive.

Regarding `CCOc1nc(C(Cl)(Cl)Cl)ns1`, the compound was classed as inactive. Regarding `COP(=S)(OC)Oc1ccc([N+](=O)[O-])c(C)c1`, the concentration at half-maximal activity (AC50) is 32.6 µM (active).

Turning to `CC(C)(C)C(=O)C(Oc1ccc(Cl)cc1)n1cncn1` (stereo not given), the compound was classed as inactive. Regarding `COC(=O)c1c(C(F)F)nc(C(F)(F)F)c(C2=NCCS2)c1CC(C)C`, the AC50 was 45.5 µM (active). For the compound `CCNC(=O)NC(=O)C(C#N)=NOC`, the outcome was inactive. Turning to `CC(C)NC(=O)N1CC(=O)N(c2cc(Cl)cc(Cl)c2)C1=O`, the AC50 is 23.4 µM (active). For the compound `CCCCC(C#N)(Cn1cncn1)c1ccc(Cl)cc1` (stereo not given), the compound was called inactive. On to `CS(=O)(=O)c1ccc(C(=O)C2C(=O)CCCC2=O)c([N+](=O)[O-])c1`, for which the call was inactive. For the compound `CCCCC(O)(Cn1cncn1)c1ccc(Cl)cc1Cl` (stereo not given), the compound was called inactive. For the compound `COc1cc(Cl)c(OC)cc1Cl`, the result was inactive. `CN=C=S`: the AC50 was 50 µM (active). For `CO/N=C(/C1=NOCCO1)c1ccccc1Oc1ncnc(Oc2ccccc2Cl)c1F`, the compound was called inactive. Take `CC1(C)C(C(=O)OC(C#N)c2cccc(Oc3ccccc3)c2)C1(C)C` (stereo not given): the half-maximal activity concentration (AC50) was 16.9 µM (active). Regarding `OC(c1ccc(Cl)cc1)(c1ccc(Cl)cc1)C(Cl)(Cl)Cl`, the result was inactive.

For the compound `CC1(C)CCC(=Cc2ccc(Cl)cc2)C1(O)Cn1cncn1` (stereo not given), the compound was called inactive. Take `CC(C)N1C(=O)c2ccccc2NS1(=O)=O`: the compound was called inactive. For the compound `CNC(=O)N(C)c1nnc(C(C)(C)C)s1`, the result was inactive. As to `CS(=O)(=O)c1cc(C(F)(F)F)ccc1C(=O)c1cnoc1C1CC1`, the concentration at half-maximal activity (AC50) is 14.2 µM (active). With `COP(=S)(OC)SCn1nnc2ccccc2c1=O`, the result was inactive. Same read-out and setting: to `CC(C)N1C(=O)N(c2ccccc2)CSC1=NC(C)(C)C` belongs “inactive”; to `C=C(C)CN(CC)c1c([N+](=O)[O-])cc(C(F)(F)F)cc1[N+](=O)[O-]`, “inactive”. The same measure, in the same setting: for `N#CN=C1SCCN1Cc1ccc(Cl)nc1` the value was “inactive”.

Regarding `O=c1n(Cl)c(=O)n(Cl)c(=O)n1Cl`, the outcome was inactive. On the same count and under the same terms, for `COCc1cnc(C2=NC(C)(C(C)C)C(=O)N2)c(C(=O)O)c1` (stereo not given) the value was “inactive”; for `COC(=O)NS(=O)(=O)c1ccc(N)cc1`, “inactive”. With `CC(C)Oc1cccc(NC(=O)c2ccccc2C(F)(F)F)c1`, the AC50 is 30.9 µM (active). Take `CSC(=O)c1c(C(F)F)nc(C(F)(F)F)c(C(=O)SC)c1CC(C)C`: the AC50 is 10.9 µM (active). In the case of `Cc1cc(C)nc(Nc2ccccc2)n1`, the compound was called inactive.

For the compound `COCC(=O)N(c1c(C)cccc1C)C(C)C(=O)OC` (stereo not given), the compound was classed as inactive. Same read-out and setting: for `COC(=O)NC(=S)Nc1ccccc1NC(=S)NC(=O)OC` the value was “inactive”. As to `CCN(CC)C(=O)C(C)Oc1cccc2ccccc12` (stereo not given), the half-maximal activity concentration (AC50) is 50 µM (active).

With `CCN(CC)c1nc(C)cc(OP(=S)(OC)OC)n1`, the AC50 was 46.1 µM (active).

Regarding `CC(C)Nc1nc(Cl)nc(NC(C)C)n1`, the compound was classed as inactive. In the case of `CC1(C)C(C=C(Cl)Cl)C1C(=O)OC(C#N)c1cccc(Oc2ccccc2)c1` (stereo not given), the AC50 was 17.9 µM (active). As to `Clc1nc(Cl)nc(Nc2ccccc2Cl)n1`, the concentration at half-maximal activity (AC50) was 9.95 µM (active). The same measure, in the same setting: for `CCCCOCN(C(=O)CCl)c1c(CC)cccc1CC` the value was 1.38 µM (active). Turning to `Cc1nc(N(C)C)nc(OC(=O)N(C)C)c1C`, the call was inactive. For `COC(=O)N(C(=O)N1CO[C@@]2(C(=O)OC)Cc3cc(Cl)ccc3C2=N1)c1ccc(OC(F)(F)F)cc1`, the compound was called inactive. Same read-out and setting: to `CCOP(=S)(OCC)Oc1nc(Cl)n(C(C)C)n1` belongs “inactive”.

As usually defined, the AC50 is the concentration at which the activity in the assay is half-maximal.
